# The sample as a whole holds a higher share of hits than the screen did.
# Methyltransferases: Primary Screen for Target Class Profiling of Small Molecule Inhibitors of Methyltransferases | purified enzyme, MTase-Glo SAH luminescence; active compounds read low | calls only at 40 µM | hit rate 3.9% among 25,000 | AID 1745853, 2022; call rule not given here
#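 Each enzyme was reacted with SAM and its substrate, with compounds tested once at 40 uM; SAH formed was read by MTase-Glo luminescence.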
# * marks the source's active call; other numbers are inactive results; i = inactive; + = active, no number; ! = not confirmed by another sample. % is set by controls: 0 for no effect and ±100 for the full control effect.
SMILES,Methyltransferases
CCCCN1C(=O)c2ccccc2C(C(=O)NC2CC2)C12CCCCC2 (stereo not drawn),i
CNC(=O)c1ccccc1Nc1nc(Nc2ccc3c(c2OC)CCCC(N2CCN(CCO)CC2)C3)ncc1Cl (stereo not drawn),+
Cc1ccc(Cn2c(=O)c3ccccc3n3c(CCC(=O)N4CCC(C)CC4)nnc23)cc1,i
COc1ccc(C(=O)NC2CCN(c3nc4ncccc4o3)CC2)cc1,i
CCOCCCNc1nc2c(S(=O)(=O)c3ccc(Cl)cc3)nnn2c2ccccc12,i
CC1=CCC2C(C)(C)CCC[C@]2(C)[C@@]12CC[C@](C)(CC(=O)O)O2 (stereo partly drawn),i
COc1ccc(CCNC(=O)CCCc2nnc3n4nc(-c5ccccc5)nc4c4ccccc4n23)cc1OC,i
CCN(Cc1noc(C2CCC2)n1)C(=O)c1cc(C(C)C)n2ncnc2n1,i
CS(=O)(=O)N1CCC(Oc2ccc(C(=O)NCCc3ccccn3)cc2Cl)CC1,i
C=CCNC(=O)N[C@H]1CO[C@H]2[C@@H]1OC[C@@H]2Nc1nccc(C(C)(C)C)n1,i
COc1cc2c(cc1OC)CN(CCc1ccc(NC(=O)c3cccc4c(=O)c5cccc(OC)c5[nH]c34)cc1)CC2,+
O=C(O)c1ccc2c(c1)nc(Nc1cccc(Cl)c1)c1ccncc12,+
Cc1cccc(-c2n[nH]n3c2nc(=O)c2ccc(C(=O)N4CCN(c5ccccc5F)CC4)cc23)c1,i
CCc1ccc(CNC(=O)Cn2c(C)cc3nc4n(c(=O)c32)CCCC4)cc1,i
CC(C)Cn1c(=O)c2ccc(C(=O)NC3CCCC3)cc2n2c(=O)n(CC(=O)NCc3ccccc3)nc12,i
COc1cccc(CN2C(=O)c3cc(-c4cccs4)nn3CC2(C)C(=O)NC2CCCCC2)c1 (stereo not drawn),i
Cc1cccc(N2C(=O)c3ccc(-c4ccco4)n3CC2(C)C(=O)NCc2ccccc2)c1C (stereo not drawn),i
COc1cccc(-c2ccc(C(=O)NCCNC(=O)c3ccccc3OC)cc2)c1,i
CNC(=O)c1cc(C)nc2onc(C3CCN(C(=O)C4CCCC4)CC3)c12,i
Cc1noc(C)c1-c1cc2c(cc(C)n2C)c(N2CCN(c3ccccn3)CC2)n1,i
CN1C(=O)c2cc3ccccc3n2CC1(C)C(=O)NCC(=O)NCCc1ccccc1 (stereo not drawn),i
CCCNC(=O)C1CCc2ncc(-c3ccc(OC)cc3)n2C1 (stereo not drawn),i
O=C(/C=C/c1ccc(O)cc1)N[C@@H](Cc1ccc(O)cc1)C(=O)O,i
CC(=O)Nc1c2n(c3ccc(F)cc13)CC(C)(C(=O)NC1CCCC1)N(C1CCCC1)C2=O (stereo not drawn),i
COc1c2c(c(C)c3c1C(=O)OC3)OC1(C)CC(O)C3(O)C(C)(C)OC(=O)CCC3(C)C1C2 (stereo not drawn),i
SMILES,Methyltransferases
O=C(O)c1cc(-c2cccc(CO)c2)cc(S(=O)(=O)NC2CCCC2)c1,i
CCOC(=O)Cn1cccc1-c1nc(-c2ccc(OC)cc2)c(-c2ccc(OC)cc2)s1,+
CCOCCCNC(=O)C1c2c(n(C)c3ccccc23)SCC(=O)N1c1ccc2c(c1)OCO2 (stereo not drawn),i
COc1cccc(CN2C(=O)c3ccc(-c4ccco4)n3CC2(C)C(=O)NCCC(C)C)c1OC (stereo not drawn),i
Cc1cc(N2CCOCC2)ccc1Nc1nc(NC2CCCCC2)c2[nH]cnc2n1,+
C[C@@H]1O[C@@H](O[C@H]2[C@H](O[C@H]3[C@H](O[C@H]4CC[C@@]5(C)C(CC[C@]6(C)C5CC=C5[C@@H]7CC(C)(C)C[C@@H](O)[C@]7(C)CC[C@]56C)[C@@]4(C)CO)O[C@H](C(=O)O)[C@@H](O)[C@@H]3O)O[C@H](CO)[C@H](O)[C@@H]2O)[C@H](O)[C@H](O)[C@H]1O (stereo partly drawn),i
Fc1ccccc1CN1CCC[C@H]1c1nc(-c2ccnc(N3CCOCC3)c2)no1,i
CCN(CC)C(=O)c1ccc(Nc2nc(OCC3CCCCC3)c3[nH]cnc3n2)cc1,+
CC(C)Cn1c(=O)c2ccc(C(=O)NC(C)C)cc2n2c(=O)n(CC(=O)NCc3ccccc3)nc12,i
COCCN1CC(c2n[nH]c(C3CCOCC3)n2)CCC1=O (stereo not drawn),i
CCn1nnc2c(N3CCOCC3)nc(-c3ccc(NC(=O)Nc4ccc(C(=O)N5CCN(C)CC5)cc4)cc3)nc21,+
Cc1cccc(N2CCN(C(=O)CCc3nnc4n(CCc5ccccc5)c(=O)c5ccccc5n34)CC2)c1C,i
CC1(C(=O)NC2CCCCC2)Cn2nc(C3CC3)cc2C(=O)N1Cc1ccccc1Cl (stereo not drawn),i
N#Cc1cccc(C(=O)N2C[C@@H](Oc3cccnc3)C[C@H]2C(=O)NC2CC2)c1,i
CCCc1cc(C(=O)N2CCc3c(nc(-c4cccnc4)[nH]c3=O)C2)n[nH]1,i
O=c1[nH]c2ccc(S(=O)(=O)NCc3ccc(F)cc3)cc2[nH]1,i
CC1=CC(=O)CC(C)(C)[C@@]1(O)/C=C/C(C)O[C@@H]1O[C@H](CO)[C@@H](O)[C@H](O)[C@H]1O (stereo partly drawn),i
COc1ccc(-c2cc3n(n2)CC(C)(C(=O)NC2CCCCC2)N(C2CCCC2)C3=O)cc1 (stereo not drawn),i
Cc1cccc(Cn2nc(C3CCCNC3)n(-c3ccccc3)c2=O)c1 (stereo not drawn),i
COc1ccc(CCc2nc3c(C)c(-c4c(C)noc4C)c(C)cc3n2CCN2CCOCC2)cc1,+!
Cn1cncc1CNC(=O)c1nc(-c2cccc(N3CCOCC3)c2)cc2c1ccn2C,i
CN(Cc1ccc(C(=O)O)cc1)c1ccc(OCc2c(-c3c(Cl)cccc3Cl)noc2C2CC2)nc1C(F)(F)F,+
COc1c(C)c2c(c(O)c1C/C=C(\C)CC/C=C(\C)CCC(=O)O)C(=O)OC2,i
CN1CCN2c3ccccc3Cc3ccccc3C2C1 (stereo not drawn),i
Cc1ccc(C)c(N2CCN(C(=O)c3ccc4c(=O)[nH]c5c(C(=O)NC(C)C)sc(=S)n5c4c3)CC2)c1,+
SMILES,Methyltransferases
COC(=O)c1ccc2c(c1)nc1n2[C@@H](CNC(=O)CC(C)(C)C)COC1,i
Cc1ccc(C2c3cccn3-c3sc4c(c3CN2C(=O)NC(C)C)CCCC4)cc1 (stereo not drawn),i
CCOCCCNC(=O)c1cc2n(n1)CC(C)(C(=O)NCc1ccccc1)N(C)C2=O (stereo not drawn),i
COc1ccccc1CCNC(=O)c1cc2n(n1)CC(C)(C(=O)NC1CCCCC1)N(C)C2=O (stereo not drawn),i
CC1CCN(C(=O)Cn2c(=O)oc3cc(S(=O)(=O)N4CCCCC4C)ccc32)CC1 (stereo not drawn),i
C=C1/C(=C/C=C2\CCC[C@]3(C)[C@@H]([C@H](C)/C=C/[C@@H](C)C(C)C)CC[C@@H]23)C[C@@H](O)C[C@@H]1O,i
C=C1CC2OC(=O)C(COC)C2C(OC(=O)/C(C)=C\C)CC2(C)OC1=CC2=O (stereo not drawn),i
C[C@@H]1O[C@@H](O[C@@H]2[C@@H](O)[C@H](O[C@H]3[C@H](O[C@H]4CC[C@@]5(C)C(CC[C@]6(C)C5CC=C5[C@@H]7CC(C)(C)CC[C@]7(C(=O)O[C@@H]7O[C@H](CO)[C@@H](O)[C@H](O)[C@H]7O)CC[C@]56C)C4(C)C)O[C@H](C(=O)O)[C@@H](O)[C@@H]3O)OC[C@H]2O)[C@H](O)[C@H](O)[C@H]1O (stereo partly drawn),i
CC1(C(=O)NC2CCCCCCC2)Cn2c(cc3occc32)C(=O)N1Cc1ccccc1 (stereo not drawn),i
CCCN1C(=O)c2c(C(=O)Nc3c(C)cc(C)cc3C)ncn2CC1(C)C(=O)NC1CCCC1 (stereo not drawn),i
O=C(CN1C(=O)C2(CCCCC2)C1c1ccccc1)NCCc1c[nH]c2ccccc12 (stereo not drawn),i

# Source: PubChem (National Center for Advancing Translational Sciences (NCATS))
